Results: PubChem BioAssay (EPA / NIEHS)
Active and inactive are the calls of the source. How the source made its calls: active means hit-call score of the fitted dose curve at least 0.9, where 1 is the maximum; inactive means score below 0.9.

Assays:
Details in all cases: mRNA level, 48 h; actives raise or lower the signal
[1] = read-out: Insulin Like Growth Factor 1 (IGF1), IGF1 (gene 3479); experiment: LTEA_HepaRG_IGF1: Life Technologies and Expression Analysis (LTEA) Assay for Insulin Like Growth Factor 1 (IGF1) using HepaRG (AID 2283506)
Procedure, shortened: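 Expression measured by TaqMan qRT-PCR on a Fluidigm array, with three housekeeping genes for normalisation, after 48 h treatment of HepaRG cells. Top concentration 100 uM with half-log steps, 0.5% DMSO vehicle, bidirectional fit.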

[2] = read-out: Intercellular Adhesion Molecule 1 (ICAM1), ICAM1 (gene 3383); experiment: LTEA_HepaRG_ICAM1: Life Technologies and Expression Analysis (LTEA) Assay for Intercellular Adhesion Molecule 1 (ICAM1) using HepaRG (AID 2283507)
Procedure, shortened: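 Gain or loss of transcript in HepaRG hepatic cells is quantified by qRT-PCR after 48 h chemical exposure (up to 100 uM, half-log steps), with DMSO as baseline.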

[3] = read-out: Insulin-like growth factor-binding protein 1 (IGFBP1), IGFBP1 (gene 3484); experiment: LTEA_HepaRG_IGFBP1: Life Technologies and Expression Analysis (LTEA) Assay for Insulin-like growth factor-binding protein 1 (IGFBP1) using HepaRG (AID 2283508)
Procedure, shortened: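 mRNA induction or loss was quantified by qRT-PCR after 48 h chemical exposure of human HepaRG cells, with 0.5% DMSO as vehicle and baseline. Concentration-response over eight points up to 100 uM.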

[4] = read-out: Interleukin 6 (IL6), IL6 (gene 3569); experiment: LTEA_HepaRG_IL6: Life Technologies and Expression Analysis (LTEA) Assay for Interleukin 6 (IL6) using HepaRG (AID 2283509)
Procedure, shortened: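 Transcript levels, normalized to three housekeeping genes, were quantified by qRT-PCR after 48 h chemical treatment of HepaRG cells. Eight-point half-log series from 100 uM in 0.5% DMSO, duplicates. Fitted both directions against DMSO baseline.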

[5] = read-out: Interleukin 6 Receptor (IL6R), IL6R (gene 3570); experiment: LTEA_HepaRG_IL6R: Life Technologies and Expression Analysis (LTEA) Assay for Interleukin 6 Receptor (IL6R) using HepaRG (AID 2283510);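 on AC50: differentiated human HepaRG liver cells in serum-free induction medium; TaqMan qRT-PCR signal normalized to ACTB GAPDH and POLR2A housekeeping genes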
Procedure, shortened: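 IL6R transcript level by qRT-PCR after 48 h chemical exposure (8-point, half-log, max 100 uM, 0.5% DMSO vehicle) of HepaRG cells in serum-free induction medium. Normalized to three housekeeping genes; curves fitted in both directions relative to DMSO.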

[6] = read-out: Potassium channel subfamily K member 1 (KCNK1), KCNK1 (gene 3775); experiment: LTEA_HepaRG_KCNK1: Life Technologies and Expression Analysis (LTEA) Assay for Potassium channel subfamily K member 1 (KCNK1) using HepaRG (AID 2283511)
Procedure, shortened: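 KCNK1 transcript measured by TaqMan qRT-PCR against three housekeeping genes, after HepaRG cells were treated 48 h with eight half-log concentrations (top 100 uM, 0.5% DMSO). Curves fitted bidirectionally relative to vehicle.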

[7] = read-out: Keratin 19 (KRT19), KRT19 (gene 3880); experiment: LTEA_HepaRG_KRT19: Life Technologies and Expression Analysis (LTEA) Assay for Keratin 19 (KRT19) using HepaRG (AID 2283512)
Procedure, shortened: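 Gene-expression endpoint in the human liver line HepaRG after 48 h exposure to up to 100 uM test chemical with 0.5% DMSO vehicle; KRT19 mRNA by qRT-PCR, analyzed bidirectionally versus DMSO.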

[8] = read-out: JUN Transcription Factor, JUN (gene 3725); experiment: LTEA_HepaRG_JUN: Life Technologies and Expression Analysis (LTEA) Assay for JUN Transcription Factor using HepaRG (AID 2283513)
Procedure, shortened: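 mRNA measured by TaqMan qRT-PCR after 48 h chemical exposure of HepaRG cultures; normalization to three housekeeping genes. Duplicate eight-point half-log curves from 100 uM in 0.5% DMSO; gain or loss fitted against DMSO baseline.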

[9] = read-out: Lipase C (LIPC), LIPC (gene 3990); experiment: LTEA_HepaRG_LIPC: Life Technologies and Expression Analysis (LTEA) Assay for Lipase C (LIPC) using HepaRG (AID 2283514)
Procedure, shortened: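 LIPC expression was quantified by qRT-PCR against three housekeeping genes (ACTB, GAPDH, POLR2A). Differentiated human HepaRG cells received eight half-log doses (top 100 uM, 0.5% DMSO) in duplicate for 48 h; fitting bidirectional relative to DMSO.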

[10] = read-out: Lipoprotein lipase (LPL), LPL (gene 4023); experiment: LTEA_HepaRG_LPL: Life Technologies and Expression Analysis (LTEA) Assay for Lipoprotein lipase (LPL) using HepaRG (AID 2283515)
Procedure, shortened: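 LPL transcript levels quantified by TaqMan qRT-PCR against three housekeeping genes after 48 h chemical treatment of HepaRG cells. Eight-point half-log series from 100 uM in 0.5% DMSO, tested in duplicate; bidirectional fitting versus vehicle.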

Measured: AC50

O=C1OC(c2ccc(O)cc2)(c2ccc(O)cc2)c2ccccc21
active: [5] 50 µM | [9] 77.4 µM | [10] 72.5 µM
inactive: all other assays above

CC(=O)CC(c1ccccc1)c1c(O)c2ccccc2oc1=O (configuration not stated)
not listed: [5]
inactive: all other assays above

O=NO
not listed: [6]
inactive: all other assays above

CN(C)C(=O)NC1(c2ccccc2)CCN(CCC[C@]2(c3ccc(Cl)c(Cl)c3)CCCN(C(=O)c3ccccc3)C2)CC1
active: [1] 16.4 µM | [2] 20.1 µM | [3] 18.2 µM | [4] 22.7 µM | [5] 17.2 µM | [6] 16.1 µM | [7] 20.7 µM | [8] 20.2 µM
inactive: [9] | [10]

CC(=O)[C@@]1(O)CC[C@H]2[C@@H]3CCC4=CC(=O)CC[C@]4(C)[C@H]3CC[C@@]21C
not listed: [7]
inactive: all other assays above

Cc1ccc(C(C)(C)C)c(O)c1
inactive: all assays above

CCCC(=O)O
not listed: [6]
inactive: all other assays above

CC(C)NCC(O)c1ccc(O)c(O)c1 (configuration not stated)
active: [5] 9.92 µM | [7] 0.149 µM | [9] 0.227 µM | [10] 0.319 µM
inactive: all other assays above

O=C(Oc1ccccc1)c1cccc(C(=O)Oc2ccccc2)c1
not listed: [5]
inactive: all other assays above

CCCCc1nc2cccnc2n1Cc1ccc(-c2ccccc2-c2nnn[nH]2)cc1
active: [1] 50 µM
not listed: [7]
inactive: all other assays above

CC1(C)C(=O)NC(=O)N1CO
not listed: [7]
inactive: all other assays above

C/C=C/c1ccc(OC)cc1
not listed: [6]
inactive: all other assays above

O=C1c2c(O)cccc2Cc2cccc(O)c21
not listed: [6] | [7]
inactive: all other assays above

COc1ccc(C(=O)Nc2nc3ccccc3c(NCc3ccccc3)c2C#N)cc1
inactive: [2] | [4] | [6] | [8]
active: [1] 13.4 µM | [3] 17.9 µM | [5] 4.44 µM | [7] 12.9 µM | [9] 15.7 µM | [10] 4.35 µM

CCCCC(CC)COP(=O)(OCC(CC)CCCC)OCC(CC)CCCC (configuration not stated)
not listed: [6]
inactive: all other assays above

CCc1cc(C2=C(C(=O)O)N(c3ccccc3C(F)(F)F)S(=O)(=O)c3ccccc32)cc2c1OCO2
inactive: [1] | [5] | [8]
active: [2] 50 µM | [3] 75.4 µM | [4] 78.5 µM | [6] 73.3 µM | [7] 9.92 µM | [9] 80.1 µM | [10] 74.3 µM

O=C(O)CN(CC(=O)O)CC(=O)O
inactive: all assays above

O=C(N[C@@H](c1ccccc1)[C@@H]1CCCCN1)c1cccc(C(F)(F)F)c1Cl
active: [1] 17.9 µM | [2] 61.9 µM | [3] 25.3 µM | [4] 85 µM | [5] 50 µM | [7] 12.6 µM | [8] 65 µM | [10] 84.7 µM
inactive: [9]

CN(C)CCCN(C)CCCN(C)C
not listed: [7]
inactive: all other assays above
